Article PMC4336329 (PLoS ONE, 2015)
Among all 310,000 compounds or so, about 14,000 (4.5%) showed an effect of 50% or more. The effect is printed as a negative number. Only a selection was taken, and strong results are over-represented in it overall.

Each compound was assayed against human ether-à-go-go-related gene (hERG) potassium channel (human, UniProt Q12809) (assay: primary screen, population patch clamp on CHO cells stably expressing hERG; higher = less effect of the substance).
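Further: peak tail current of the secondary pulse compared with the same well before compound.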

human ether-à-go-go-related gene (hERG) potassium channel, sequence (Q12809 whole entry, looked up): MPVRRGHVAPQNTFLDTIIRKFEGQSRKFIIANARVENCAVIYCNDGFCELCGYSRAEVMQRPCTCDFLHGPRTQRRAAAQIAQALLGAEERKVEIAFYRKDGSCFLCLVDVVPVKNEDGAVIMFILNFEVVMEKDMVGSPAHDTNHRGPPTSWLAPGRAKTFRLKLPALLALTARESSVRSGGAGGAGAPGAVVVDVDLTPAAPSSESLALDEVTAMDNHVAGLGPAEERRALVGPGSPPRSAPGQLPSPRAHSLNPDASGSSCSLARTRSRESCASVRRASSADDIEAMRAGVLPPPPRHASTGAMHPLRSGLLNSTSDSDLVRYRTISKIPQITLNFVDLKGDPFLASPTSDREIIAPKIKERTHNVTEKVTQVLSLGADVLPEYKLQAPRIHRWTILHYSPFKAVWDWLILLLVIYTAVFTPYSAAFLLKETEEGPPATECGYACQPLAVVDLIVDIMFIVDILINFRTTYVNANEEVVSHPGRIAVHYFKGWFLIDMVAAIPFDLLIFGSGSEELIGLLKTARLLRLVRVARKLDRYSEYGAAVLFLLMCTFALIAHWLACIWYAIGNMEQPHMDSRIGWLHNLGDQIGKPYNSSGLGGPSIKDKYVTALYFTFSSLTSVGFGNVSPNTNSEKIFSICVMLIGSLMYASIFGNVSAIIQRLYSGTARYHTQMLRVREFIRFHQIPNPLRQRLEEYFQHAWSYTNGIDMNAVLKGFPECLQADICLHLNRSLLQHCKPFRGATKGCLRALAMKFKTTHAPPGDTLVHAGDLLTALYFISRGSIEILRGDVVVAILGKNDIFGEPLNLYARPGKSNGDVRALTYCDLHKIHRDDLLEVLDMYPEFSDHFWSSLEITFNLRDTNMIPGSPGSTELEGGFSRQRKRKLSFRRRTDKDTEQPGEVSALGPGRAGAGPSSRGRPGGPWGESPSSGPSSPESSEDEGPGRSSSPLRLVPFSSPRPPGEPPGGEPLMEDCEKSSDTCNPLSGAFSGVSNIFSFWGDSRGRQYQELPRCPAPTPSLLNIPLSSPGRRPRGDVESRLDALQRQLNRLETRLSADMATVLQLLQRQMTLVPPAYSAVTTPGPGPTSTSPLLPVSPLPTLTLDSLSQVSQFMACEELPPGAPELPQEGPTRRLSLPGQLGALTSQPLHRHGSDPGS

Compared with `Cc1cc(C(F)(F)F)n2ncc(-c3cccc(Br)c3)c2n1`, `CS(=O)(=O)c1ccccc1-c1nc(-c2cc(C(F)(F)F)cc(C(F)(F)F)c2)no1` is lower in “hERG current change (%, negative = inhibition) at 10uM” value: 22.6% for the first, 4.06% for the second.

First: O=C(Cn1nc(-c2ccccc2)ccc1=O)Nc1cccc(NC(=O)c2ccccn2)c1
Second: CCCOc1cccc(-c2cc(C(=O)N/N=C/c3ccccn3)c3ccccc3n2)c1
The “hERG current change (%, negative = inhibition) at 10uM” value of the first is lower: -0.657% for the first, 0.224% for the second.

Compared with `Cc1noc(NS(=O)(=O)c2ccc(N3CC(O)=C(c4ccccc4)C3=N)cc2)c1C`, `COc1ccc(CCNC(=O)c2cccc(S(=O)(=O)NC(C)c3ccccc3)c2)cc1` (centres unmarked) is lower in “hERG current change (%, negative = inhibition) at 10uM” value: 20.5% for the first, 6.04% for the second.

First: CCOC(=O)c1c(C)c(C(=O)Nc2ccc(N(C)C)cc2)c(C)n1CC
Second: CCOC(=O)C(C)Oc1cccc2c(=O)n(CC(=O)NCc3ccc(F)cc3)ccc12 (centres unmarked)
The “hERG current change (%, negative = inhibition) at 10uM” value of the first is higher: -1.83% for the first, -4.43% for the second.

Compared with `COCCCNC(=O)c1cc(C(=O)c2ccccc2Br)c[nH]1`, `CCOc1ccc2ccccc2c1/C=N\NC(=O)OC` is lower in “hERG current change (%, negative = inhibition) at 10uM” value: 15.1% for the first, 12.7% for the second.

Compared with `COc1ccc(CCCc2nnc(SCC(=O)Nc3ccc(OC)cc3)o2)cc1`, `COc1ccc(CC2(CO)CCN(S(=O)(=O)c3cccc4cccnc34)CC2)cc1` is lower in “hERG current change (%, negative = inhibition) at 10uM” value: 17.7% for the first, -5.13% for the second.

Going from `COc1ccc(Cl)cc1NC(=O)c1ocnc1C` to `COc1cccc2cc(C(C)=O)oc12`, the “hERG current change (%, negative = inhibition) at 10uM” value rises from 10.1% to 15.5%.

Going from `Br.CCCCn1c(=N)n(CC(=O)c2ccco2)c2ccccc21` to `Br.CCCCCCCn1c(=N)n(CC(=O)c2ccco2)c2ccccc21`, the “hERG current change (%, negative = inhibition) at 10uM” value falls from -41.8% to -70.6%.

First: Br.CCn1c(=N)n(CC(=O)c2ccco2)c2ccccc21
Second: Br.Cc1ccccc1Cn1c(=N)n(CC(=O)c2ccco2)c2ccccc21
The “hERG current change (%, negative = inhibition) at 10uM” value of the first is higher: -3.75% for the first, -65% for the second.

Going from `Br.N=c1n(CC(=O)O)c2ccccc2n1Cc1ccccc1Cl` to `CCCn1c(N)[n+](CC(=O)c2ccco2)c2ccccc21.[Br-]`, the “hERG current change (%, negative = inhibition) at 10uM” value falls from 0.122% to -11.1%.

Compared with `O=C(OC(C(=O)NCc1ccc2c(c1)OCO2)c1ccccc1F)c1ccco1` (centres unmarked), `C/C(=N\NC(=O)c1ccco1)c1cc2ccccc2o1` is higher in “hERG current change (%, negative = inhibition) at 10uM” value: -31.1% for the first, -9.09% for the second.

First: COc1cccc2cc(/C(C)=N/NC(=O)c3ccco3)oc12
Second: C/C(=N\NC(=O)c1nc2ccccn2c1C)c1ccco1
The “hERG current change (%, negative = inhibition) at 10uM” value of the first is lower: -52.2% for the first, -1.34% for the second.

First: C/C(=N\NC(=O)c1ccc(O)cc1)c1cc2ccccc2o1
Second: C/C(=N\NC(=O)c1ccncc1)c1cc2ccccc2o1
The “hERG current change (%, negative = inhibition) at 10uM” value of the first is lower: -50.3% for the first, -20.5% for the second.

Going from `C/C(=N\NC(=O)c1nc2ccccn2c1C)c1cc2ccccc2o1` to `C/C(=N\NC(=O)c1nc2ccccn2c1C)c1ccc2c(c1)OCO2`, the “hERG current change (%, negative = inhibition) at 10uM” value rises from -63% to -18.5%.

Compared with `C/C(=N\NC(=O)c1cc2ccccc2cc1O)c1cc2ccccc2o1`, `COc1ccc(CC2(CO)CCN(Cc3cccn3-c3ccccn3)CC2)cc1` is lower in “hERG current change (%, negative = inhibition) at 10uM” value: 6.05% for the first, -75.4% for the second.

First: Cc1ccc(Nc2ncc3c(n2)CC(C)CC3=O)c(C)c1 (centres unmarked)
Second: Cc1ccc2nc(Cl)c(CN(C(=O)c3cnccn3)C3CCCCC3)cc2c1
The “hERG current change (%, negative = inhibition) at 10uM” value of the first is higher: 0.876% for the first, -24.7% for the second.

First: CCCCN(C(=O)c1cc(CC)c(C)s1)c1c(N)n(CCC)c(=O)[nH]c1=O
Second: COc1cccc(CN2CCNC(=O)C2CC(=O)N(C)CCC2CCOCC2)c1 (centres unmarked)
The “hERG current change (%, negative = inhibition) at 10uM” value of the first is lower: -20.8% for the first, 8.75% for the second.

Compared with `O=S(=O)(c1cccc(F)c1)N1CCC(CO)(Cc2cccc(F)c2)CC1`, `OCC1(Cc2cccc(F)c2)CCN(Cc2cccc3nccnc23)CC1` is lower in “hERG current change (%, negative = inhibition) at 10uM” value: -18.2% for the first, -59.8% for the second.

First: O=C(c1cnsn1)N1CCC(CO)(Cc2cccc(F)c2)CC1
Second: COc1ccc(CC2(CO)CCN(Cc3cnn(C)c3C)CC2)cc1
The “hERG current change (%, negative = inhibition) at 10uM” value of the first is higher: 10.8% for the first, -21.6% for the second.

First: CCCn1ncc(CN2CCC(CO)(Cc3ccc(OC)cc3)CC2)c1C
Second: COc1ccc(CC2(CO)CCN(Cc3cccc4nccnc34)CC2)cc1
The “hERG current change (%, negative = inhibition) at 10uM” value of the first is higher: -41.9% for the first, -70.9% for the second.

`COc1cc(CN2CCN(Cc3cccc(OC)c3OC)CC2)cc(OC)c1` was tested, and the “hERG current change (%, negative = inhibition) at 10uM” value was -34.2%.
